High-throughput results: PubChem, several laboratories
HSF-1 act: increases HSF-1 driven luciferase reporter signal | activation, % at 9 µM | AID 504408 | hit rate 1.7% among 300,000 | NIH3T3-HGL HSF-1 luciferase reporter, MG132, 8 h; 100% = twice DMSO control signal;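 active means mean replicate activation of at least 50% with a set share of replicates each reaching 50%; inconclusive means only one of those two conditions met; inactive means mean below 50% and too few replicates reaching it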
HSF1 inh: HSF1 inhibition; NIH3T3-HGL HSE-luciferase, MG132-induced, luminescence 8 h; stronger effect = lower value; hit rate 0.77% among 300,000; activity change, negative = inhibition, % at 7.5 µM (by protocol);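 active means more than half of replicate wells show activity change below -50%, luminescence cut by over half; inconclusive means some wells, but at most half, below -50%; inactive means no replicate well below -50%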;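 further: luciferase reports HSF-1 transcriptional activity via heat shock element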
DAX1 inh: inhibitors of human orphan nuclear receptor DAX1 (NR0B1); inhibition, % at 6.75 µM; HEK293 Gal4-DAX1 luciferase reporter, luminescence; AID 504766; hit rate 0.99% among 340,000;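 active means inhibition above the mean over all tested compounds plus 3 SD, cut at about 4.2% in these data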;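 further: inhibition shows as a rise in luminescence from relieved DAX1 repression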
Target sequence (P51843 207-470 limits assumed): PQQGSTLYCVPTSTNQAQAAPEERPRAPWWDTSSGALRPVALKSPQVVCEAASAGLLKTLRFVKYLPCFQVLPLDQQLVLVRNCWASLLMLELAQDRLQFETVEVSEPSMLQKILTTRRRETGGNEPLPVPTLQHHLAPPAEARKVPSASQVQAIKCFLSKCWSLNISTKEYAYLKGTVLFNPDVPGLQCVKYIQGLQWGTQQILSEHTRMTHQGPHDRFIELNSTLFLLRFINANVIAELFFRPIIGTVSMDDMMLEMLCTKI
AHR activator: activates the human aryl hydrocarbon receptor | P35869 | AHR-responsive luciferase reporter cells, luminescence | activation, % at 5 µM | hit rate 2.5% among 320,000 | AID 2796; in the data active means activation above about 47%
FXN GAA850 act: increases GAA850 frataxin promoter reporter activity; HEK293 lucGAA850 FXN promoter luciferase reporter, 24 h; percent of 10 µM SAHA response; hit rate 0.56% among 360,000; activation, % at 6 µM;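 active means activation above the average of all compounds screened plus 3 SD, cutoff fixed separately per campaign, cut at about 7.5% in these data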
AHR act cf: human AHR activation, confirmation; hit rate 87% among 2,300; AID 2845; activation, % at 9 µM; shares compounds with AHR activator; human cells, AHR-responsive luciferase reporter, luminescence; in the data active means activation above about 49%;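 further: HepG2 hepatoma cells carrying a DRE-driven firefly luciferase reporter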
PXR counter: PXR activation, counter-screen for AHR activators | shares compounds with AHR activator | cell-based PXR reporter, luciferase luminescence | activation, % at 11.6 µM | hit rate 88% among 2,300 | AID 434939; in the data active means activation above about 11%;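 further: human hepatoma DPX-2 cells expressing full-length human PXR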
Of the large screens only hits and unclear results are named; the others gave an inactive call (follow-up assays come after a bar, where shown). Sampled rows, rich in hits. Any-hit rate of the full collection: about 5.4%.

COc1ccc(N(C)C(=O)Cn2c(=O)oc3ccccc32)c(OC)c1	none
COc1ccc(OC)c(S(=O)(=O)NC(=O)C2(C)CCN2C(=O)c2ccco2)c1 (stereo unspecified)	none (no result: HSF-1 act, HSF1 inh, DAX1 inh, AHR activator)
C=CCn1c(=N)n(CC(=O)c2ccccc2)c2ccccc21	AHR activator 102 | AHR act cf 88 | PXR counter 47
c1csc(-c2nc3c4ccccc4c4ccccc4c3[nH]2)c1	AHR activator 112 | AHR act cf 96 | PXR counter 25
CCC1CCCCN1CC(=O)c1c(C)[nH]c2cc(C)ccc12 (stereo unspecified)	none (no result: AHR activator)
C=CCNc1nc(N2CCCC2)nc2ccccc12	AHR activator 84 | AHR act cf inactive | PXR counter 12
O=C(c1cnn(-c2ccccc2)c1)c1cc(Br)ccc1O	none (no result: HSF-1 act, HSF1 inh)
O=C(N/N=C/c1c[nH]c2ccc(Br)cc12)C1CC1	none
O=C(Nc1ccc(Br)cc1)c1cnc[nH]1	AHR activator 109 | AHR act cf 68 | PXR counter 18
CCNC(=S)N=Nc1c(O)[nH]c2ccc(C(C)C)cc12	AHR activator 123 | AHR act cf 72 | PXR counter 80
O=C(CNc1ccc2ccccc2c1)N/N=C/c1ccc([N+](=O)[O-])o1	AHR activator 126 | AHR act cf 63 | PXR counter 11
Cc1ccc(N=Nc2c(O)[nH]c3ccc(F)cc23)cc1	AHR activator 114 | AHR act cf 129 | PXR counter 22
C=C(C)c1cccc(C(C)(C)NC(=O)Nc2ccc(Cl)cn2)c1	AHR activator 91 | AHR act cf 95 | PXR counter 73
Cc1ccccc1-c1cc(-c2ccccc2O)n[nH]1	DAX1 inh 5.6, AHR activator 112 | AHR act cf 95 | PXR counter inactive
Cc1ccc(N(CC(=O)NCc2ccc(F)cc2)C(=O)c2csnn2)c(C)c1	none
Cc1c(C(=O)NCc2ccccn2)oc2c(Cl)cccc12	AHR activator 87 (no result: HSF-1 act, HSF1 inh) | AHR act cf 132 | PXR counter 50
CCN1CCn2c3c(c4cc(Cl)ccc42)CCCC31 (stereo unspecified)	AHR activator 118 | AHR act cf 62 | PXR counter 48
COc1ccc(NC(=S)N2CCN(C)CC2)cc1	none (no result: DAX1 inh)
N=c1n(N)c2ccccc2n1CC(=O)c1ccc(Br)cc1	AHR activator 83 | AHR act cf 86 | PXR counter inactive
Cc1cccc(-c2oc3ccccc3c2C#CCCO)c1	AHR activator 97 | AHR act cf 68 | PXR counter 24
COCCNC(=S)N=Nc1c(O)[nH]c2c(C)cc(C)cc12	AHR activator 116 | AHR act cf 93 | PXR counter 71
Cc1ccc(SCc2ccc(C(=O)Nc3nccs3)o2)cc1	none
CCc1nnc(NC(=O)/C=C/c2ccco2)s1	AHR activator 93 | AHR act cf 59 | PXR counter 58
O=C(NCC1CCCO1)c1cc(S(=O)(=O)Nc2ccc(Br)cc2)ccc1Cl (stereo unspecified)	none
O=C(Nc1ccc(Br)cc1)N1CCc2ccccc2C1	HSF-1 act inconclusive, AHR activator 98 | AHR act cf 156 | PXR counter 55
COc1ccc(Cl)cc1NC(=O)COC(=O)C1=NNC(=O)CC1	none (no result: HSF-1 act, HSF1 inh)
Cn1c(SCC(=O)NCCc2ccccc2)nc2c([nH]c3ccccc32)c1=O	AHR activator 118 | AHR act cf 91 | PXR counter 115
CC1CCN(S(=O)(=O)c2ccc3c(c2)N(CC(=O)NCCCN2CCCCC2)C(=O)CS3)CC1	none
Cc1ccc(S(=O)(=O)N2CCCCC2)cc1C(=O)NCCN1CCOCC1	none (no result: HSF-1 act, HSF1 inh)
COc1cccc(NC(=O)c2cccc(S(=O)(=O)N3CCN(Cc4ccccc4)CC3)c2)c1	none
O=C(NC1CCCCCC1)c1cc2ccccc2oc1=O	none
O=C(NC(=S)Nc1ccccc1N1CCCC1)c1ccco1	AHR activator 169 (no result: DAX1 inh) | AHR act cf 124 | PXR counter 31
